Test results taken from PubChem BioAssay (Tox21).
Results filed as inconclusive are left out. Where a call stands in place of a potency, no number is given. A number with no mark means an inactive call. Activity calls are given as the source filed them. Calls come from the whole dose curve.

molecular target: 5-hydroxytryptamine receptor 2A (Homo sapiens) (UniProt P28223); assay: 5-hydroxytryptamine receptor 2A (HTR2A) small molecule agonists, cell-based qHTS assay (AID 1963587); details: HTR2A-CHO cells, calcium flux fluorescence, agonist mode; series mostly up to 76.8 µM; note: nearly all actives have a fitted effect of over 30% in size
Source text: National Center for Advancing Translational Sciences [NCATS]
Division of Preclinical Innovation [DPI]
U.S. Environmental Protection Agency [EPA]
National Institutes of Environmental Health Sciences [NIEHS]
National Toxicology Program [NTP]
U.S. Food and Drug Administration [FDA]
The HTR2A receptor is a subtype of the 5-HT2 receptor that belongs to the serotonin receptor family and is a G protein-coupled receptor (GPCR). The HTR2A-CHO cell line stably expressing human 5-hydroxytryptamine receptor 2A (HTR2A) can be used for screening agonists of interactions between 5-HT2 and its ligands. The HTR2A-CHO calcium flux assay is a homogeneous fluorescence-based assay for detecting the intracellular calcium level using FDSS kinetic plate reader system.
HTR2A-CHO cells were dispensed at 2000 cells/3uL/well in 1536-well black-clear bottom plates using a Multidrop Dispenser. After the assay plates were incubated at a 37 C/5% CO2 incubator for 18 h, 3 uL of Dye Loading Buffer was transferred to the assay plate by a Flying Reagent Dispenser. The assay plates were incubated at 37 C for 1h. For agonist mode, 23 nL of compounds dissolved in DMSO, positive controls or DMSO only was transferred to the assay plate by a pin tool. The fluorescence intensity in the plates was measured using FDSS 7000EX kinetic plate reader for 2 min at 1 sec intervals.
Potency is the fitted concentration of half-maximal effect.

Chain of 5-hydroxytryptamine receptor 2A (Homo sapiens) (P28223 whole entry, looked up): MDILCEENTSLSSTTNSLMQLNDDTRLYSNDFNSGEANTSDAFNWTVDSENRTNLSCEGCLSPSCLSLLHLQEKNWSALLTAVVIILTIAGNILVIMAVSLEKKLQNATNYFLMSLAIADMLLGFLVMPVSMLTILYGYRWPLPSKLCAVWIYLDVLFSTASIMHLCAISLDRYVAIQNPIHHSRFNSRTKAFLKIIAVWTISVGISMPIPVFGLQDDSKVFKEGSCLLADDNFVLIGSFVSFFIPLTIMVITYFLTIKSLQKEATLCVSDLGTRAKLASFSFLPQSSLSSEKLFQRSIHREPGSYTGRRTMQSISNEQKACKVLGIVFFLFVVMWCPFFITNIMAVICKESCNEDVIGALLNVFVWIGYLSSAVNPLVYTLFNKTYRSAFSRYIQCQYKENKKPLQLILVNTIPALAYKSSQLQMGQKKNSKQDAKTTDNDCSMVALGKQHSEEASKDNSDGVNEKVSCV

Structure (SMILES)	Potency	activation
C=CC/C=C/C/C=C/C/C=C/C	inactive	–
O=C1OC(=O)C2C3C=CC(C3)C12 (stereo not given)	inactive	–
CC(C)=CC(=O)C=C(C)C	inactive	–
CCN1CCCC1CN (stereo not given)	inactive	–
CC(C)CCCC(C)NCCC(C)C (stereo not given)	inactive	–
CCCC(=O)c1cc(O)c(O)cc1O	436 nM (active)	–
Cc1c(C2(c3cc(Br)c(O)c(Br)c3C)OS(=O)(=O)c3ccccc32)cc(Br)c(O)c1Br	inactive	–
CC(CN(C)C)C(C)(O)Cc1ccc(Cl)cc1 (stereo not given)	inactive	–
CC(C)(C)C(=O)NCCCC(=O)O	inactive	–
CCC(=O)C(=O)CC	inactive	–
CCOC(=O)CCc1ccccc1	inactive	–
Cc1ccc(CCn2c3c(c4cc(Cl)ccc42)CN(C)CC3)cn1	inactive	–
C=CCON/C(CCC)=C1\C(=O)CC(C)(C)C(C(=O)OC)=C1O	inactive	–
Cc1c(F)cc2c(=O)c(C(=O)O)cn3c2c1CCC3C (stereo not given)	inactive	–
O=C(O)c1ccc2cc(O)ccc2c1	inactive	–
CCCCCCCCCCC(=O)O	inactive	–
CCCC1CCC(=O)O1 (stereo not given)	inactive	–
O=C1Nc2cc(Cl)ccc2Oc2ccccc21	inactive	–
O=C(c1ccc(O)cc1)c1ccc(O)cc1	inactive	–
ICCc1ccccc1	inactive	–

Structure (SMILES)	Potency	activation
N#Cc1ccc(C/C(=N/NC(=O)Nc2ccc(OC(F)(F)F)cc2)c2cccc(C(F)(F)F)c2)cc1	inactive	–
N#CSCC(=O)O	inactive	–
O=C(Nc1ccccc1)c1cc([N+](=O)[O-])ccc1Cl	inactive	–
CC(C)OC(=O)c1ccccc1	inactive	–
CN1C(=O)c2ccc([N+](=O)[O-])cc2C1=O	inactive	–
CCOC(=O)[C@H](CCc1ccccc1)N[C@@H](C)C(=O)N1Cc2cc(OC)c(OC)cc2C[C@H]1C(=O)O	inactive	–
CC1(N)CCC(C(C)(C)N)CC1 (stereo not given)	inactive	–
O=C(Nc1cccc(C2=NCCN2)c1)Nc1cccc(C2=NCCN2)c1	–	1.02% [at 15.9 µM]
CC(=O)Oc1cc(C(C)C)c(OCCN(C)C)cc1C	inactive	–
CCc1cc(S(=O)(=O)O)c2cc(C(C)C)cccc1-2	inactive	–
O=C1[C@H](CC[C@H](O)c2ccc(F)cc2)[C@@H](c2ccc(O)cc2)N1c1ccc(F)cc1	inactive	–
CCOC(=O)[C@H](O)[C@@H](O)C(=O)OCC	inactive	–
c1ccc(CCNc2nc(-c3ccccc3)cs2)cc1	inactive	–
CC(C(=O)O)c1ccc2c(c1)CC(=O)c1ccccc1S2 (stereo not given)	inactive	–
CCCOC(=O)c1ccc(O)cc1	inactive	–
C/C=C(\C)C=O	inactive	–
Nc1cc(C(F)(F)F)ccc1S	inactive	–
Nc1nc(N)c(-c2ccccc2)s1	inactive	–
C=C[C@@H](C)CCC=C(C)C	inactive	–
COc1ccc(CN2CCN(C(c3ccc(F)cc3)c3ccc(F)cc3)CC2)c(OC)c1OC	inactive	–
